Compound activity: PubChem BioAssay, several laboratories
Shown are actives, neighbours in structure and some others; about 1.4% of the full set was active somewhere.
GLD-1 TGE inh = GLD-1-TGE RNA interaction inhibition (C. elegans) | Q17339 | purified GLD-1 + fluorescein TGE RNA, fluorescence polarization | inhibition, % at 5.96 µM | actives 0.44% (n = 320,000) | AID 2280;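 active = percent inhibition above a per-plate cutoff, the plate mean of test compounds plus 3 SD, cut at about 30% in these data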;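 note: 0% = DMSO wells with GLD-1 and probe and 100% = wells lacking GLD-1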
MEX-5 binding = C. elegans MEX-5 TCR-2 RNA binding activity | actives 0.38% (n = 300,000) | MEX-5/FITC-TCR2 RNA binding, fluorescence polarization; stronger effect = lower value | activity score (negative = inhibition of binding), % at 10 µM | Q9XUB2;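 active = inhibition past about -25% in most replicates, and total fluorescence under double the plate's negative control median, limit read from the data; inconclusive = replicates evenly split on the limit, or fluorescence at least double controls; inactive = too little inhibition in most replicates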;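 note: 0% = DMSO and -100% = 5 µM competing unlabeled TCR2 RNA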
MCL1-BIM inh = MCL1-BIM-BH3 interaction inhibition (human). Q07820. inhibition, % at 10.9 µM. actives 0.68% (n = 320,000). AID 2057. GST-MCL1 / FITC-Bim-BH3 fluorescence polarization;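 active = inhibition above the mean inhibition of all tested compounds plus 3 SD, set per campaign, cut at about 40% in these data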;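 note: 0% = DMSO wells and 100% = unlabeled Bim-BH3 peptide control; higher means more loss of mP so more displacement of Bim peptide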
eLon inh = inhibits E. coli Lon protease; P0A9M0; purified E. coli Lon protease, fluorescence polarization; inhibition, % at 7.94 µM; actives 0.42% (n = 360,000); AID 602123; in the data active = inhibition above about 13%, passing the limit was not always enough;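 note: 0% = enzyme with probe and DMSO and 100% = no enzyme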
Target sequence (P0A9M0 whole entry, looked up): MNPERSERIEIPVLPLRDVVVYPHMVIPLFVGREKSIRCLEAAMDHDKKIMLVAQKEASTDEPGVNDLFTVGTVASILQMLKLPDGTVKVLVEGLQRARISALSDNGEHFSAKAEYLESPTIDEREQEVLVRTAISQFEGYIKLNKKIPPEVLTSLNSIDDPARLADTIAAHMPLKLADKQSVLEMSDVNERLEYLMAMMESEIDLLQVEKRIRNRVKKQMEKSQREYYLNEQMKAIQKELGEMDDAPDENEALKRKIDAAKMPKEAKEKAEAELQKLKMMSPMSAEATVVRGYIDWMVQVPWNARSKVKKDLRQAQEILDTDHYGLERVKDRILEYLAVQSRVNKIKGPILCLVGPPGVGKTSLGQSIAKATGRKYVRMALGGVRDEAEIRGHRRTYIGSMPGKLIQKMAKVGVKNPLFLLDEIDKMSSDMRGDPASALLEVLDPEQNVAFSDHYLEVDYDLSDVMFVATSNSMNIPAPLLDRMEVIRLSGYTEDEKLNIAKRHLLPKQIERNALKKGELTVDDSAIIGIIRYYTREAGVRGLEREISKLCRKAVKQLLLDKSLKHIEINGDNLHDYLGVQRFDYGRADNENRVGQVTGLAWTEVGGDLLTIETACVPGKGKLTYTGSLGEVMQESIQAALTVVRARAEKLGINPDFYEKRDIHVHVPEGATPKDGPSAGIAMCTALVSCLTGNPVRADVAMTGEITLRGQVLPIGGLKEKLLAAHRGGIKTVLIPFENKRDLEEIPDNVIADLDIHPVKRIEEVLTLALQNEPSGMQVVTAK
Bcl-xL primary = inhibitors of human Bcl-xL. inhibition, % at 10.9 µM. GST-Bcl-xL / FITC-Bim BH3 peptide fluorescence polarization. Q07817. actives 0.7% (n = 320,000). AID 2129;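 active = inhibition above the mean of all tested compounds plus 3 SD, cutoff set per campaign, cut at about 30% in these data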;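 note: 0% = DMSO wells and 100% = unlabeled Bim-BH3 peptide competitor; inhibitors lower millipolarization by displacing the labeled peptide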
EBV gp42 inh = blocks Epstein-Barr virus glycoprotein 42 binding. actives 0.42% (n = 220,000). inhibition, % (tested at 21.74 µM). Q1HVG2. Fluorescence polarization binding assay, mP read-out. AID 1085; in the data active = inhibition above about 50%
* = called active by the depositor.

How did Cc1cccc(C)c1NC(=O)C1(C)CCC(=O)N1c1cc(C(C)(C)C)nn1C (stereo not given) do in these assays?
eLon inh: -4

What do the screens show for `O=C(O)c1cccc(CN2C(=O)c3ccccc3C2=O)c1`?
GLD-1 TGE inh: -5; MEX-5 binding: 0; MCL1-BIM inh: -3; eLon inh: 5; Bcl-xL primary: 4

What do the screens show for `COc1cc(/C=C2/NC(=O)N(Cc3ccccc3F)C2=O)cc(OC)c1O`?
GLD-1 TGE inh: 66*; MEX-5 binding: -10; MCL1-BIM inh: 14; eLon inh: -10; Bcl-xL primary: 10; EBV gp42 inh: 35

Results for O=C(CCN1C(=O)[C@@H]2Cc3ccccc3CN2C1=O)N[C@H](C(=O)O)c1ccccc1 ?
GLD-1 TGE inh: 5; MEX-5 binding: -1; MCL1-BIM inh: 8; eLon inh: -5; Bcl-xL primary: 0

Results for NC(=O)/C(=C\c1ccco1)NC(=O)c1ccc(Br)o1 ?
GLD-1 TGE inh: 19; MEX-5 binding: -6; MCL1-BIM inh: 42*; eLon inh: -15; Bcl-xL primary: 37*

Results for CC(C)N(C(=O)[C@H]1CC(CC(=O)NCc2cccc(C(F)(F)F)c2)C(=O)N2CCc3c([nH]c4ccccc34)[C@]12C)C(C)C (stereo not given in full) ?
GLD-1 TGE inh: 12; eLon inh: 0

Results for CC1CCCCN1CCNC(=O)c1cc2c(=O)n(C)c3ccccc3c2n1C (stereo not given) ?
GLD-1 TGE inh: -50; MEX-5 binding: -6; MCL1-BIM inh: 29; eLon inh: 3; Bcl-xL primary: 34*; EBV gp42 inh: 8

Results for COc1ccccc1NS(=O)(=O)c1cccc(C(=O)N/N=C2\CC(=O)CC(C)(C)C2)c1 ?
GLD-1 TGE inh: 59*; MEX-5 binding: -3; MCL1-BIM inh: 7; eLon inh: 21; Bcl-xL primary: 9; EBV gp42 inh: 9

How did COc1ccccc1CNC(=O)CCNC(=O)c1ccco1 do in these assays?
eLon inh: 9

How did CN(C)S(=O)(=O)c1cc(NC(=O)CN2CCc3ccccc32)ccc1Cl do in these assays?
GLD-1 TGE inh: 24; MEX-5 binding: -8; MCL1-BIM inh: 45*; eLon inh: 6; Bcl-xL primary: 45*; EBV gp42 inh: -9

Results for Cc1ccc[n+](-c2nc3ccccc3nc2C(=C=[N-])C#N)c1 ?
GLD-1 TGE inh: -22; MEX-5 binding: 1; MCL1-BIM inh: -1; eLon inh: -17; Bcl-xL primary: 6; EBV gp42 inh: -7

How did COC/C=C/C1=CC2=CC(=O)C(C)(OC(=O)c3ccco3)C(=O)C2=CO1 (stereo not given) do in these assays?
GLD-1 TGE inh: 31*; MCL1-BIM inh: 60*; Bcl-xL primary: 27; EBV gp42 inh: 8

Results for CCOC(=O)Cn1c(-c2ccccc2)nc2ccccc2c1=O ?
GLD-1 TGE inh: 2; MEX-5 binding: 1; MCL1-BIM inh: -3; eLon inh: 0; Bcl-xL primary: -3; EBV gp42 inh: -11

Results for Cc1cc(C(=O)N/N=C/c2ccc(-c3cccc(Cl)c3Cl)o2)n[nH]1 ?
GLD-1 TGE inh: -4; MEX-5 binding: -38*; MCL1-BIM inh: 1; eLon inh: -1; Bcl-xL primary: 2; EBV gp42 inh: -66

How did COc1ccccc1NC(=O)C(=O)N/N=C/c1ccc([N+](=O)[O-])s1 do in these assays?
MEX-5 binding: 0; eLon inh: -9; EBV gp42 inh: 79*

What do the screens show for `C/C(=C\COc1ccc2ccc(=O)oc2c1)CC[C@@H](O)C(C)(C)O`?
GLD-1 TGE inh: 5; MCL1-BIM inh: 9; eLon inh: 0; Bcl-xL primary: 160*

Results for O=C(Nc1ccc2[nH]c3c(c2c1)CCCC3)c1ccco1 ?
GLD-1 TGE inh: 30; MEX-5 binding: 3; MCL1-BIM inh: 40*; eLon inh: 10; Bcl-xL primary: 52*; EBV gp42 inh: 68*

What do the screens show for `Cc1cc(-c2ccccc2)c(C#N)c(=S)[nH]1`?
GLD-1 TGE inh: 3; MEX-5 binding: 0; MCL1-BIM inh: -1; eLon inh: -12; Bcl-xL primary: 5; EBV gp42 inh: 83*

Results for Cc1sc(NC(=O)c2ccco2)c(CN2CCN(c3ccccc3)CC2)c1C ?
GLD-1 TGE inh: 6; MEX-5 binding: 1; MCL1-BIM inh: 6; eLon inh: 2; Bcl-xL primary: 3; EBV gp42 inh: -16

How did Cc1cc(C)nc(NN2C(=O)C=CC2=O)n1 do in these assays?
GLD-1 TGE inh: 2; MEX-5 binding: -29*; MCL1-BIM inh: 8; eLon inh: -6; Bcl-xL primary: 9

Results for Cc1c(N=Nc2c(-c3ccc([N+](=O)[O-])cc3)[nH]n(C(N)=S)c2=O)cccc1[N+](=O)[O-] ?
eLon inh: -4; EBV gp42 inh: 109*

How did O=C1CCCC2=C1C(c1cccs1)Nc1ccc3ncccc3c12 (stereo not given) do in these assays?
GLD-1 TGE inh: 4; MEX-5 binding: -1; MCL1-BIM inh: 13; eLon inh: -12; Bcl-xL primary: 5; EBV gp42 inh: -11

What do the screens show for `Cc1ccccc1C(=O)N=c1ccn(-c2nc3ccccc3nc2NS(=O)(=O)c2ccc(F)cc2)cc1`?
GLD-1 TGE inh: 5; MEX-5 binding: inconclusive; MCL1-BIM inh: 2; eLon inh: 3; Bcl-xL primary: 34*

How did Cc1ccc(NC(=S)Nc2ccccn2)cc1C do in these assays?
GLD-1 TGE inh: 7; MEX-5 binding: -1; MCL1-BIM inh: 12; eLon inh: 4; Bcl-xL primary: 11; EBV gp42 inh: 16

Results for O=C(CNC(=O)Cc1ccccc1)N=Nc1c(O)[nH]c2ccccc12 ?
GLD-1 TGE inh: -3; MEX-5 binding: -4; MCL1-BIM inh: -4; eLon inh: -1; Bcl-xL primary: 4

Results for CCN(CC)S(=O)(=O)c1ccc(N2CCOCC2)c(NC(=O)c2ccccc2)c1 ?
GLD-1 TGE inh: -4; MEX-5 binding: 1; MCL1-BIM inh: 12; eLon inh: 3; Bcl-xL primary: 6; EBV gp42 inh: 4

What do the screens show for `COc1ccccc1N1CCN(CCCN=C2CC(=O)N(C)C(=O)N2C)CC1`?
GLD-1 TGE inh: 1; eLon inh: -2

How did COc1ccc(C(=O)OCC(=O)NC2CC2)cc1F do in these assays?
GLD-1 TGE inh: 0; eLon inh: 1

Results for CCN1C(=O)[C@@H]2[C@@H](c3ccc(-c4ccc(C(C)=O)cc4)c(OC)c3)N3CCCC[C@@]3(C(=O)OC)[C@@H]2C1=O ?
GLD-1 TGE inh: -2; MEX-5 binding: 1; MCL1-BIM inh: 2; eLon inh: -4; Bcl-xL primary: 5
